ALOX15 inhib = blocks human 15-lipoxygenase activity. Potency, µM (series often up to 57.1 µM), for the others: at the top dose activity change, negative = inhibition, hits mostly inhibitors. P16050. AID 887. purified 15hLO-1, xylenol orange hydroperoxide absorbance. actives 1.4% (n = 74,000); also: % is scaled to controls: 0 for no effect and ±100 for the full control effect; nearly all actives have a fitted effect of over 55% in size
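Quantitative HTS in 25 mM Hepes pH 7.5 containing 0.01% Triton X-100: human 15hLO-1 at 40 nM, arachidonic acid at 50 uM, 6 min turnover. Product quantified via ferrous oxidation/xylenol orange, 573:405 nm absorbance ratio.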
15-hLO-2 inh = inhibitors of human 15-lipoxygenase 2 (ALOX15B) | O15296 | actives 0.56% (n = 110,000) | AID 881 | Potency, µM (series often up to 57.1 µM), without a hit: at the top dose activity change, negative = inhibition, most hits filed as inhibitors | purified 15hLO-2, xylenol orange hydroperoxide absorbance; also: % is scaled to controls: 0 for no effect and ±100 for the full control effect; nearly all actives have a fitted effect of over 60% in size
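Read-out: hydroperoxide product oxidises ferrous iron, measured as xylenol orange complex via the 573-to-405 nm absorbance ratio after 30 min. Reaction: 50 nM enzyme, 15 min compound preincubation, 45 uM arachidonic acid, 90 min RT, Hepes pH 7.5 with Triton X-100.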
Caspase-7 inhib = blocks human caspase-7 allosterically or competitively | Potency, µM (top dose mostly 57.5 µM), for the others: top-dose activity change, negative = inhibition, most hits filed as inhibitors | AID 889 | recombinant caspase-7, Ac-DEVD-AFC fluorescence rate | P55210 | actives 0.02% (n = 75,000); active = well fitted inhibition curve with a large enough effect in the main read-out, with a control signal flat, not every such curve was filed as active; inconclusive = small, poorly fitted or top-dose-only effect, or a change in a side signal; also: % of control where 0% means no effect
Caspase-1 inhib = blocks human caspase-1 allosterically or competitively; Caspase-1 enzyme, Ac-WEHD-AFC fluorogenic rate; AID 900; P29466; actives 0.03% (n = 75,000); Potency, µM (top dose mostly 57.5 µM), inactives show top-dose activity change, negative = inhibition, most hits filed as inhibitors;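 also: plate controls were vehicle for no effect and no substrate for full effect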
Ub-GFP proteasome = proteasome inhibitors stabilizing ubiquitin-GFP reporter | Ubiquitin-GFP reporter cells, proteasome inhibition, GFP fluorescence; response scale: untreated = 0%, 10 µM MG-132 = 100% | Potency, µM (highest dose often 45.9 µM), for inactives: at the top dose activation (GFP accumulation), usual class: activators | 67,000 tested, under 10 active; active = well fitted activation curve with a large enough effect, not every such curve was filed as active; inconclusive = small, poorly fitted or top-dose-only effect, or another doubt; inactive = no such curve, though single readings can be large or run the other way
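U2OS cells stably expressing ubiquitin(G76V)-GFP, seeded overnight in 0.5% FBS medium, were exposed to compounds (qHTS, 46 uM to 2.9 nM) for 4 hr at 37 °C. GFP-positive cells were counted by laser cytometry (488 ex/515 em), normalized between basal and 10 uM MG-132.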
USP2a inhib = blocks human ubiquitin-specific protease USP2a | USP2a enzymatic assay, qHTS inhibition | actives 0.1% (n = 60,000) | O75604 | Potency, µM (doses to about 38.3 µM), for inactives: at the highest dose activity change, negative = inhibition, hits mostly inhibitors; also: nearly all actives have a fitted effect of over 60% in size
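20 nM USP2 core + cpd, 30 min RT; add 20 nM Ub-PLA2/20 uM NBD C6-HPC; read Ex460/Em535 at 0 h and 2.5 h. Normalized to NEM; qHTS curve fit/classification.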
Numbers without * were called inactive; u = inconclusive; x = no result shown; ! = not active in a repeat; [ ] = remark or other dose. Only a selection was taken, and hits are over-represented in it overall. Unless noted, calls follow the shape of the dose curve; as a rule, active = well fitted curve in the direction sought with a large enough effect; inconclusive = small, poorly fitted or top-dose-only effect, or another doubt; inactive = no such curve, though single readings can be large; an effect the other way counts as inactive or inconclusive. Potency is read from the fitted curve at half-maximal effect.

SMILES | ALOX15 inhib | 15-hLO-2 inh | Caspase-7 inhib | Caspase-1 inhib | Ub-GFP proteasome | USP2a inhib
O=C(NC1CCN(C(=O)N2c3ccccc3Sc3ccccc32)CC1)c1ccccc1F | x | 16µM* | x | x | x | x
CC(C)S | -2% | -5% | 1% | 0% | x | x
O=C(Nc1cccc2ccccc12)N1CC=C(c2ccccc2)CC1 | x | -10% | x | x | x | x
CNC(=O)[C@@H]1O[C@@H](n2cnc3c(NCc4ccc(N)cc4)ncnc32)[C@@H](O)[C@H]1O | 6% | -4% | 1% | 2% | 3% | -4%
O=C(O)c1cc(Cl)cc(Cc2cc(Cl)cc(C(=O)O)c2O)c1O | 2%[11.4 µM] | -10%[11.4 µM] | -3%[11.5 µM] | 3%[11.5 µM] | -5%[9.17 µM] | x
Cc1cc(C)cc(C(=O)N(C)[C@H](Cc2ccc(-c3ccccc3)cc2)C(=O)N[C@@H](Cc2c[nH]c3ccccc23)C(=O)O)c1 | -6%[25.6 µM] | u | 32µM* | -13% | 1% | x
CC1=CC(C)(C)Nc2ccc(OC(=O)CN3C(=O)c4cccc5cccc(c45)C3=O)cc21 | x | 13µM* | x | x | x | x
c1ccn(-c2ccc(N3CCOCC3)cc2)c1 | x | -2% | x | x | x | x
COc1ccc2c(c1)[n+]([O-])c(/C(C)=N/NC(N)=S)c(C)[n+]2[O-] | -7%[11.4 µM] | -3%[11.4 µM] | -3%[11.5 µM] | 0%[11.5 µM] | 9%[9.17 µM] | x
CC(=O)N1CCN(c2ccc(NCc3ccc4c(c3)OCO4)cc2)CC1 | u | 13µM* | 0% | 2% | -9% | 6%
Cc1nc(NCc2ccccc2)c2nc(-c3ccccc3)n(CCCN3CCOCC3)c2n1 | u | 7% | 0% | -1% | 0% | x
Cc1c(Cl)cc(C(C)(C)C)c(O)c1Cc1c(C)c(Cl)cc(C(C)(C)C)c1O | -18%[11.4 µM] | -6%[11.4 µM] | -1%[11.5 µM] | -2%[11.5 µM] | -5%[9.17 µM] | x
O=C(O)c1c2c(c(O)c3c1CN(C1CCCCC1)CO3)OCN(C1CCCCC1)C2 | -9%[11.4 µM] | 6%[11.4 µM] | -6%[11.5 µM] | -11%[11.5 µM] | -9%[9.17 µM] | x
CC(C)c1nc2oc3c(=O)[nH]cnc3c2c2c1CCC2 | 0% | -7% | -2% | 0% | 0% | 1.6µM*
COc1ccc(C(=O)NCC(c2cccnc2)N2CCN(c3ccccc3OC)CC2)cc1OC (configuration not stated) | 0% | 5% | 0% | -1% | -3% | x
CCOC(=O)c1sc(NC(=O)CSc2n[nH]c(-c3ccccc3)n2)c(C#N)c1C | 13µM* | -12% | -8% | -5% | 0% | 45%
Cn1cc(C2=C(c3cn(CCCSC(=N)N)c4ccccc34)C(=O)NC2=O)c2ccccc21 | 20µM* | -10% | -2% | -1% | x | x
Cc1cc(Cc2c(C)c(C)c(Cc3cc(C)cc(C(C)(C)C)c3O)c(C)c2C)c(O)c(C(C)(C)C)c1 | -13%[11.4 µM] | -10%[11.4 µM] | -3%[11.5 µM] | 0%[11.5 µM] | -5%[9.17 µM] | x
CC1CCC2C(=O)N3C(CCC(C)[C@@H]3c3ccc(-c4ccco4)cc3)C(=O)N2C1c1cccc(N2CCCC2=O)c1 (some centres not stated) | 5µM* | x | 1%[11.5 µM] | -3%[11.5 µM] | x | x
CCOc1ccc(C2C(C#N)=C(N)SC(N)=C2C#N)cc1OCC | u | u | -11% | -10% | -4% | u
CN(C)/N=N\c1nc[nH]c1C(N)=O | 4%[25.6 µM] | 5%[25.6 µM] | 1%[25.7 µM] | -3%[25.7 µM] | 0%[20.5 µM] | 1%[17.1 µM]
Cc1ccc(C(=O)N2CCN(c3ccc(NC(=S)NC(=O)Cc4ccccc4)cc3)CC2)cc1 | x | 13µM* | x | x | x | x
Nc1ccc(CCNc2ncnc3c2ncn3[C@@H]2O[C@@H](CO)[C@H](O)[C@@H]2O)cc1 | 4% | -1% | 1% | 4% | 4% | 0%
COc1ccc(C2CC(=O)N3CN(Cc4ccco4)CSC3=C2C#N)cc1 (configuration not stated) | u | -29% | -16% | -4% | -6% | 24%
FC(F)(F)c1cc(-c2ccc3c(c2)OCO3)nc(NCc2ccco2)n1 | 20µM* | 3% | 0% | 3% | 1% | 1%
SMILES | ALOX15 inhib | 15-hLO-2 inh | Caspase-7 inhib | Caspase-1 inhib | Ub-GFP proteasome | USP2a inhib
CC(C)(C)c1ccc(S(=O)(=O)/C=C\C#N)cc1 | -8% | -1% | -2% | -2% | -7% | 1%
Cc1nn(-c2ccc(S(=O)(=O)O)cc2)c(O)c1N=Nc1ccc(-c2ccc(N=Nc3ccc4c(S(=O)(=O)O)cc(S(=O)(=O)O)c(N)c4c3O)c(O)c2)cc1O.[Cu].[Cu] | 4µM* | 37%[11.4 µM] | 2%[11.5 µM] | -2%[11.5 µM] | 1%[9.17 µM] | x
O=C(O)/C=C(/C(=O)O)[C@]12CCN3CC4=CCO[C@@H]5CC(=O)N[C@@H]1[C@H]5[C@H]4C[C@H]32 | 11%[11.4 µM] | -3%[11.4 µM] | -3%[11.5 µM] | 0%[11.5 µM] | 0%[9.17 µM] | x
Cc1cc2cc(NC(=O)c3ccco3)ccc2[nH]1 | x | -8% | x | x | x | x
CCN1CCN(c2nc3c(c(=O)[nH]c(=O)n3C)n2CCSc2nc3ccccc3s2)CC1 | x | 3% | x | x | x | x
COc1ccc(CN(Cc2cc3cc4c(cc3[nH]c2=O)OCO4)C(=O)NC2CCCCC2)cc1 | 16µM* | 9%[11.4 µM] | -3% | -6% | 0% | x
COc1ccc2c(c1OC)C(Cc1ccccc1)N1CCc3cc4c(cc3C1C2)OCO4 (configuration not stated) | 131%[25.6 µM] | -4% | -16% | -14% | x | x
C[C@@]12CCC(=O)C=C1CC[C@H]1[C@@H]2[C@@H](O)C[C@]2(C)[C@@H]1CC[C@@]2(O)C(=O)CO | 13%[11.4 µM] | 0%[11.4 µM] | -3%[11.5 µM] | 2%[11.5 µM] | -7%[9.17 µM] | x
CN(C)c1ccc(N/C=C/C(=O)c2ccccc2)cc1 | u | u | -4% | -6% | -5% | 9%
Cc1[nH]c2ccccc2c1Cc1nnc(SCC(=O)NCc2ccco2)o1 | 13µM* | -6% | u | x | 3% | x
CC(C)c1ccc(C2CC(=O)N3CN(Cc4ccco4)CSC3=C2C#N)cc1 (configuration not stated) | 13µM* | u | -9% | -1% | 0% | 47%
O=C1c2ccccc2C(=O)c2c(O)c(O)cc(O)c21 | 5µM* | -8% | -24% | -2% | x | -84%
Clc1ccccc1/C=N/c1cc(-c2ccccc2)nn1-c1ccccc1 | x | 1% | x | x | x | x
O=[N+]([O-])c1ccc2c(N=Nc3ccc4ccccc4c3O)c(O)cc(S(=O)(=O)O)c2c1 | 3.2µM* | 4µM* | -9%[11.5 µM] | -3%[11.5 µM] | -3%[9.17 µM] | x
O=C(NCCN1CCCC1)c1ccc(Cc2nc3ccccc3[nH]2)cc1 | -4% | x | 2% | -3% | x | x
CCOc1ccc2c(c1)C(C)=CC(C)(C)N2 | 25µM* | 13µM* | -12% | -8% | -6%[20.5 µM] | -10%
Cn1c(=O)c2c(nc(CN3CCN(Cc4ccccc4)CC3)n2Cc2ccccc2)n(C)c1=O | 20µM* | 6% | -10% | -9% | -3% | x
C=CCn1c2ccccc2c2nnc(SCCCn3c(=O)[nH]c4ccccc43)nc21 | 16µM* | -14% | -5% | -3% | 0% | 8%
N#Cc1c(-c2ccco2)cc(-c2cccnc2)nc1N | 7.9µM* | u | -2% | 0% | -1% | -77%
CN(C)c1ccc(N/C=C/C(=O)C(C)(C)C)cc1 | x | 25µM* | x | x | x | x

Screens: PubChem, National Center for Advancing Translational Sciences (NCATS)
